In PubChem BioAssay one finds z-score and composite z-score data, which are given here for 8 compounds.

A short description of assay [1]: A549 cell viability effects, profiling panel, calcein-AM fluorescence, 48 h, basal (AID 1162). Also: test concentration not given here. To be noted: higher = more signal.
The nature of assay [2]: adipocyte viability effects, profiling panel, cell-based, 3T3-L1 adipocytes, calcein-AM fluorescence, 48 h, basal (AID 1163). Also: test concentration not given here. To be noted: 3T3-L1 adipocytes viability, higher = more signal.
Assay [3] in a line: HepG2 cell viability effects, profiling panel, calcein-AM fluorescence, 48 h, basal (AID 1164). Also: test concentration not given here. The note with it: higher = more signal.
Assay [4] in a line: MM1S cell viability effects, profiling panel, calcein-AM fluorescence, 48 h, basal (AID 1165).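 Also: viability of MM1S multiple myeloma cells under basal unstimulated conditions; test concentration not given here.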 The note with it: higher = more signal.
A short description of assay [5]: basal RPMI8226 viability, no added stimulus, profiling panel, cell-based, calcein-AM fluorescence, 48 h, PK04 Diversity Set (AID 1166).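 Also: cells grown under basal conditions without added stimulus; test concentration not given here.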 The note with it: RPMI8226 myeloma viability, higher = more signal.
Assay [6] is described as follows: basal HepG2 mitochondrial membrane potential changes, profiling panel, cell-based, JC-1 fluorescence, 24 h, 100 nL compound (AID 1167). Also: test concentration not given here. To be noted: higher = more signal.
A short description of assay [7]: basal 3T3-L1 adipocyte mitochondrial potential changes, profiling panel, cell-based, JC-1 fluorescence, 3T3-L1 adipocytes, 24 h, 100 nL compound (AID 1168). Also: test concentration not given here. To be noted: JC-1 mitochondrial fluorescence, higher = more signal, called active from +8 up or from −8 down.
Assay [8] can be described thus: basal RPMI8226 mitochondrial membrane potential changes, profiling panel, cell-based, JC-1 fluorescence, 24 h, 100 nL compound (AID 1169). Also: test concentration not given here. The note with it: RPMI8226 myeloma, JC-1 mitochondrial potential fluorescence, higher = more signal.
Assay [9] in a line: basal MM1S mitochondrial membrane potential changes, profiling panel, cell-based, JC-1 fluorescence, 24 h, 100 nL compound (AID 1170). Also: test concentration not given here. The note with it: higher = more signal.
Assay [10] is described as follows: A549 lung cancer cell viability effects, profiling panel, resazurin fluorescence, 24 h, PK04 Diversity Set (AID 1171). Also: test concentration not given here. The note with it: higher = more signal, called active from +8 up or from −8 down. On the technique in general: Alamar Blue is a resazurin reagent that responds to reducing activity.
A short description of assay [11]: HepG2 liver cancer cell viability effects, profiling panel, resazurin fluorescence, 24 h, PK04 Diversity Set (AID 1172). Also: test concentration not given here. To be noted: higher = more signal.
Assay [12] is described as follows: basal S. cerevisiae growth modulation, no modifier, primary screen, OD600, strain BY4716, 24 h, basal condition (AID 1173). The note with it: OD600, 24 h, higher = more signal, called active from +8 up or from −8 down.
Assay [13] is described as follows: MM1S myeloma cell viability, profiling panel, resazurin fluorescence, basal, 24 h, PK04 Diversity Set (AID 1174).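 Also: MM1S multiple myeloma cell line; test concentration not given here.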 The note with it: higher = more signal, called active from +8 up or from −8 down.
Assay [14] addresses Dihydroorotate dehydrogenase (quinone), mitochondrial (Plasmodium falciparum (isolate 3D7)) (UniProt Q08210). Kind of assay: PfDHODH enzyme inhibitors, primary screen, biochemical, C-terminal His tag, absorbance 600 nm (AID 1175).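 Also: recombinant parasite enzyme with a five histidine tag at its C terminus; test concentration not given here.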 The note with it: DCIP absorbance 600 nm, higher = more signal, called active from +8 up or from −8 down.
Assay [15] in a line: P. aeruginosa biofilm formation inhibitors, primary screen, strain PAO1, LB-PBS medium, absorbance 600 nm (AID 1176). Also: test concentration not given here. To be noted: P. aeruginosa PAO1 growth/biofilm, A600, 12 h; higher = more signal.
Assay [16] in a line: S. cerevisiae RM11-1a growth modifiers, primary screen, strain RM11-1a, OD600, basal, 24 h (AID 1177).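 Also: cultures grown under basal conditions with no added stressor; test concentration not given here.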 To be noted: OD600, 24 h, higher = more signal, called active from +8 up or from −8 down.
Assay [17] in a line: E. coli acrAB mutant growth effects, primary screen, E. coli filamentation inducers, strain DRC39, OD650, 24 h (AID 1178).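 Also: growth measured as culture turbidity by optical density at 650 nm; test concentration not given here.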 To be noted: higher = more signal, called active from +8 up or from −8 down.
Assay [18] in a line: E. coli acrAB mutant growth effects, primary screen, E. coli filamentation inducers, strain DRC39, OD650, 48 h (AID 1179).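 Also: screen aims at cell division blockers that make cells filament.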 To be noted: E. coli DRC39 delta-acrAB growth, higher = more signal, called active from +8 up or from −8 down.
The nature of assay [19]: RPMI8226 myeloma cell viability, profiling panel, resazurin fluorescence, basal, 24 h, PK04 Diversity Set (AID 1180).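 Also: RPMI8826 multiple myeloma cell line at 5000 cells per well; test concentration not given here.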 The note with it: higher = more signal.
For assay [20], the target named is E3 ubiquitin-protein ligase XIAP (Homo sapiens) (UniProt P98170). Kind of assay: XIAP binders, primary screen, biophysical, small-molecule microarray, fluorescence 635 nm (AID 1181).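 Also: score merges 667 nm emission and signal to noise over triplicate slides.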 To be noted: small-molecule microarray binding, higher = more signal.

The source made the active and inactive calls. Unless noted, no rule for the calls is given here.

Sequence of Dihydroorotate dehydrogenase (quinone), mitochondrial (Plasmodium falciparum (isolate 3D7)) (Q08210 whole entry, looked up): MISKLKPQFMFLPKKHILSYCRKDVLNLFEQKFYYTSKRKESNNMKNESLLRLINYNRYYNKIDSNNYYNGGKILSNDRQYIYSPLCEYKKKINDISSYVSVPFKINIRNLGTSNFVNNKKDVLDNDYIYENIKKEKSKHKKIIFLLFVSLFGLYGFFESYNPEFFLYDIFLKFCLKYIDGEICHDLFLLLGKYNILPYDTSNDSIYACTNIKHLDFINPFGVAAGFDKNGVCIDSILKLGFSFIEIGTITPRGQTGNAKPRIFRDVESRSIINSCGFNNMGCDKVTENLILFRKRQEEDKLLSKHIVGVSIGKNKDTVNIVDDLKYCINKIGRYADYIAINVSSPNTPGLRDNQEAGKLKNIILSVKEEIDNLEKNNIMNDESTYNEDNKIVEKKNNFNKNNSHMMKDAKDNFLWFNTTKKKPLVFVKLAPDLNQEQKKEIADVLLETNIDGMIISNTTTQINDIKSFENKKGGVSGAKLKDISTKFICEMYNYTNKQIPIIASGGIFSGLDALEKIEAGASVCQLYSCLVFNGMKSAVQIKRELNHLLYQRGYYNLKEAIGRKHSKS
Sequence of E3 ubiquitin-protein ligase XIAP (Homo sapiens) (P98170 whole entry, looked up): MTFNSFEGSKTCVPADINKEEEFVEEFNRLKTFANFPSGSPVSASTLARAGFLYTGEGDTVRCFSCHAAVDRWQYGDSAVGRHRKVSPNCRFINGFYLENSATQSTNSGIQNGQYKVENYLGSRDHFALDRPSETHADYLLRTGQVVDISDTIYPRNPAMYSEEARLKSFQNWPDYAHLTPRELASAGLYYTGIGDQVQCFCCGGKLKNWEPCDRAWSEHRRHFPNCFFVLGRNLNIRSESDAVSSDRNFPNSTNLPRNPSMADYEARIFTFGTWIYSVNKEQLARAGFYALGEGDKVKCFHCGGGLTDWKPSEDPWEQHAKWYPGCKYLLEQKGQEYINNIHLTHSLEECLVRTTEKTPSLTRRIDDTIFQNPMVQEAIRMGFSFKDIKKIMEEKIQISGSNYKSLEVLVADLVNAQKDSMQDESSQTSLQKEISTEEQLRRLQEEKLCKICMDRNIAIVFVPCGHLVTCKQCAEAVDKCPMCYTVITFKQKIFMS

For `CCOc1cc(C(O)C2C=CC3C(=O)N(C4CCCCC4)C(=O)C3N2Nc2ccc(OC)cc2)ccc1O` (stereo not given), the z-score was 0.366 in assay [1]; -0.786 in [2]; 0.772 in assay [3]; 0.26 in assay [4]; -0.141 in assay [5]; 0.551 in assay [6]. The z-score was 0.283 (inactive) in [7]; -0.0341 in assay [8]; -1.87 in assay [9]; 0.265 (inactive) in assay [10]; 0.182 in [11]; 0.0779 (inactive) in assay [12]. For the same compound, the z-score was 0.312 (inactive) in assay [13]; 0.698 (inactive) in assay [15]; 0.0701 (inactive) in [16]; 0.231 (inactive) in assay [17]; 1.13 (inactive) in assay [18]; 0.753 in assay [19]. Moreover, the values for the composite z-score in assay [14] and in [20] were -0.665 (inactive) and 0.169, respectively.

Turning to `C=CCN1C(=O)[C@@]2(O[C@@H](CCn3cc([C@H](O)c4ccccc4)nn3)[C@H]([Si](C)(C)c3ccc(OC)cc3)[C@H]2C)c2ccccc21`, the z-score was -1.05 in assay [1]; 0.432 in assay [2]; -1.49 in assay [3]; -2.7 in assay [4]; -4.27 in assay [5]; 1.06 in assay [6]. The z-score was -0.644 (inactive) in assay [7]; -0.967 in assay [8]; -0.364 in assay [9]; -1.76 (inactive) in assay [10]; -0.986 in [11]; 0.117 (inactive) in assay [12]. Moreover, the z-score was -1.83 (inactive) in assay [13]; 0.626 (inactive) in assay [15]; 0.93 (inactive) in assay [16]; -0.599 (inactive) in assay [17]; -0.857 (inactive) in [18]; -1.97 in assay [19]. In addition, the composite z-score was -0.198 (inactive) in assay [14] and 0.144 in assay [20].

Turning to `O=C1O[C@@H](c2ccccc2)[C@@H](c2ccccc2)N2[C@@H](c3ccc(O)cc3)[C@]3(C(=O)Nc4ccccc43)[C@@H](C(=O)Nc3nc4ccccc4s3)[C@H]12`, the z-score in [1] is -2.07; in assay [2], 0.353; in [3], -1.49; in assay [4], -3.37; in [5], -4.55; in assay [6] it was -3.64. The z-score is 0.169 (inactive) in assay [7]; -1.23 in assay [8]; -1.76 in assay [9]; -1.9 (inactive) in [10]; -1.66 in assay [11]; -0.505 (inactive) in assay [12]. In addition, the z-score was -3.11 (inactive) in [13]; 2.43 (inactive) in [15]; 0.72 (inactive) in assay [16]; -0.0021 (inactive) in assay [17]; 0.251 (inactive) in [18]; -4.69 in assay [19]. For the same compound, the composite z-score is 0.162 (inactive) in assay [14] and -0.0045 in assay [20].

Regarding `CC(C)C(O)C1C=CC2C(=O)N(C)C(=O)C2N1Nc1ccccc1` (stereo not given), the z-score is 0.678 in assay [1]; -0.955 in assay [2]; 0.0515 in [3]; -1.53 in [4]; -0.283 in assay [5]; -0.993 in [6]. Further, the z-score is -1.15 (inactive) in [7]; -0.0596 in assay [8]; -0.254 in assay [9]; 0.204 (inactive) in assay [10]; -0.0778 in [11]; -0.411 (inactive) in [12]. Also, the z-score in assay [13] was -0.84 (inactive); in [15], 0.931 (inactive); in assay [16], 0.0222 (inactive); in [17] it was -0.219 (inactive); in assay [18] it was -0.434 (inactive); in assay [19], -1.29. For the same compound, the composite z-score was -0.482 (inactive) in [14] and 0.0159 in assay [20].

For `Cc1ccc(F)cc1S(=O)(=O)N[C@@H]1CCN(Cc2ccc(OC(C)C)cc2)C1`, the z-score in assay [1] was 0.0197; in [2], -0.382; in assay [3], -0.867; in [4], -2.58; in assay [5] it was -0.974; in assay [6], -1.41. Moreover, the z-score in assay [7] was 0.0582 (inactive); in assay [8], 0.0721; in [9], -1.87; in [10], -0.26 (inactive); in assay [11] it was -0.917; in assay [12], -8.98 (active). In addition, the z-score in assay [13] was -2.09 (inactive); in assay [15] it was -0.225 (inactive); in assay [16], 0.652 (inactive); in [17] it was -20 (active); in assay [18], -19.8 (active); in assay [19], -0.945. Moreover, the composite z-score in [14] was -0.0588 (inactive); in assay [20], -0.0794.

On to `C[n+]1ccc(CCCO)cc1`, for which the z-score in [1] is -0.566; in [2] it was 0.927; in [3], -0.96; in assay [4], 0.375; in assay [5], -1.77; in [6], -0.0921. The z-score was -0.321 (inactive) in assay [7]; -0.502 in assay [8]; 0.0343 in assay [9]; -1.15 (inactive) in [10]; -0.744 in assay [11]; 0.883 (inactive) in assay [12]. The z-score in assay [13] was -0.255 (inactive); in assay [15], -0.199 (inactive); in [16], 0.684 (inactive); in assay [17] it was -1.02 (inactive); in assay [18] it was -1.1 (inactive); in assay [19], -0.551. In addition, the composite z-score was -4.35 (inactive) in assay [14] and 0.769 in assay [20].

As to `COC(=O)c1c(CC[C@@H](CO)NC(=O)N[C@H](Cn2cc(-c3ccccc3C)nn2)C(C)C)oc(C(C)=O)c1C(=O)OC`, the z-score in [1] is -0.657; in [2], 1.55; in [3], 0.308; in assay [4] it was -0.759; in assay [5], -0.607; in assay [6] it was -0.24. The z-score was 0.37 (inactive) in assay [7]; -0.353 in assay [8]; -1.27 in assay [9]; -1.26 (inactive) in assay [10]; -0.329 in [11]; -0.723 (inactive) in assay [12]. The z-score in [13] was 0.173 (inactive); in assay [15] it was 0.574 (inactive); in assay [16], -0.489 (inactive); in assay [17] it was 0.173 (inactive); in [18], -0.488 (inactive); in assay [19], -0.371. In addition, the composite z-score was -3.09 (inactive) in [14] and 0.211 in [20].

Consider `CCOC(=O)C[C@H]1[C@H](OC(=O)Cc2ccc3c(c2)OCO3)[C@@H](NC(=O)C2CCCCC2)c2cc(OCCCO)ccc2N1C(=O)c1ccc2ccccc2n1`, for which the z-score in assay [1] was 0.177; in assay [2] it was 1.72; in assay [3], 0.726; in [4] it was 0.435; in assay [5], -1.18; in assay [6], -2.42. The z-score in assay [7] was 0.436 (inactive); in assay [8], 0.602; in [9] it was -0.703; in assay [10] it was 0.125 (inactive); in [11], 0.306; in assay [12], -1.65 (inactive). Moreover, the z-score in [13] was 0.773 (inactive); in assay [15], -1.93 (inactive); in [16], 0.133 (inactive); in assay [17], 0.777 (inactive); in assay [18], 0.259 (inactive); in [19], -0.338. Also, the results for the composite z-score in [14] and in [20] were -3.08 (inactive) and 0.302, respectively.
